Experimental data from PubChem BioAssay (Tox21).
Where “and” joins values, the source holds several entries; their conditions need not be identical. Equal values may be shown once. Results filed as inconclusive are left out. Entries that show only a call come without a potency. Calls of active or inactive are those of the source. Calls come from the whole dose curve.

Experiment: p53 small molecule agonists, cell-based qHTS assay: qHTS cell viability counter screen (AID 1963581); note: nearly all actives have a fitted effect of over 45% in size
Conditions: p53RE-bla HCT-116 viability, ATP luminescence, 16 h; series mostly up to 66 µM
From the text: National Center for Advancing Translational Sciences [NCATS]
Division of Preclinical Innovation [DPI]
U.S. Environmental Protection Agency [EPA]
National Institutes of Environmental Health Sciences [NIEHS]
National Toxicology Program [NTP]
U.S. Food and Drug Administration [FDA]
p53, a tumor suppressor protein, is activated following cellular insult, including DNA damage and other cellular stresses. The activation of p53 regulates cell fate by inducing DNA repair, cell cycle arrest, apoptosis, or cellular senescence. The activation of p53, therefore, is a good indicator of DNA damage and other cellular stresses. The CellSensor p53RE-bla HCT-116 cell line (Invitrogen) contains a stably integrated beta-lactamase reporter gene under control of the p53 response elements. The activation of the reporter gene under culture conditions can be detected by fluorescence intensity. This cell line was used to screen the Tox21 compound library in a 1536-well plate format and to identify agonists that activate the p53 signaling pathway. The cytotoxicity of the Tox21 compound library against the p53 RE-bla HCT-116 cell line was tested in parallel by measuring the intra cellular ATP content in the same wells.
Tox21 Assay Protocol Summary:
The p53RE-bla cells were dispensed at 4,000 cells/5 ul/well in 1536-well black wall/clear bottom plates using a Multidrop dispenser. After the assay plates were incubated at a 37 C/5% CO2 incubator for 5 hours, 23 nL of compounds dissolved in DMSO, positive controls or DMSO only was transferred to the assay plate by a pin tool. The plates were incubated at 37 C for 16 hours. After 1 uL of LiveBLAzerTM B/G FRET substrate was added using a Flying Reagent Dispenser, the plates were incubated at room temperature for 2 hours, and fluorescence intensity was measured by an Envision plate reader. For cell viability readout that measures cytotoxicity, 4 ul/well of CellTiter-Glo reagent was added into the assay plates using a Flying Reagent Dispenser. After 30 min incubation at room temperature, the luminescence intensity in the plates was measured using a ViewLux plate reader.

SMILES | Potency | activity change, negative = cytotoxicity
CCCc1nc(C)c2c(=O)[nH]c(-c3cc(S(=O)(=O)N4CCN(CC)CC4)ccc3OCC)nn12 | inactive | 
CC(=O)[O][Al] | inactive | 
Nc1c(Cl)cc(Cl)cc1[N+](=O)[O-] | inactive | 
Cc1c(C(=O)O)c(O)cc2c1C(=O)c1c(O)c([C@@H]3O[C@H](CO)[C@@H](O)[C@H](O)[C@H]3O)c(O)c(O)c1C2=O | inactive | 
NC(=O)Cn1c(=O)cc(CCN2CCN(c3nccc4sccc34)CC2)c2ccc(F)cc21 | inactive | 
O=C(/C=C/c1ccc(O)c(O)c1)O[C@@H]1C[C@@](OC(=O)/C=C/c2ccc(O)c(O)c2)(C(=O)O)C[C@@H](O)[C@@H]1O | inactive | 
CCN(CC)CCCC(C)Nc1ccnc2cc(Cl)ccc12 (stereo not given) |  | -9.2% [at 5.99 µM] (inactive) and -2.12% [at 13.5 µM] (inactive)
O=c1oc2cc(O)ccc2c2oc3cc(O)ccc3c12 | inactive | 
C=C(C)C1CC=C(C)C(=O)C1 (stereo not given) | inactive | 
CN(C)C(=O)C(CCN1CCC(O)(c2ccc(Cl)cc2)CC1)(c1ccccc1)c1ccccc1 | inactive | 
C/C(=C\c1ccc(C(=O)O)cc1)c1ccc2c(c1)C(C)(C)CCC2(C)C | inactive | 
O=[N+]([O-])c1ccc(O)cc1 | inactive | 
OC/C(Br)=C(\Br)CO | inactive | 
CO/N=C(/C(=O)N[C@@H]1C(=O)N2C(C(=O)[O-])=C(C[n+]3ccn4ncccc43)CS[C@H]12)c1nsc(N)n1 | inactive | 
CCCCCC=CCC=CCCCCCCCC(=O)OCC | inactive | 
Cc1ccc([N+](=O)[O-])cc1Cl | inactive | 
N=C(N)S(=O)O | inactive | 
O=C(Nc1ccc2c(c1)Cc1ccccc1-2)C(F)(F)F | inactive | 
CCCCOCC(C)OCC(C)O (stereo not given) | inactive | 
CC(C)=CCC[C@](C)(O)[C@@H]1CC=C(C)CC1 | inactive | 

SMILES | Potency | activity change, negative = cytotoxicity
CCOCC(C)O (stereo not given) | inactive | 
Nc1ccc(F)cc1 | inactive | 
COc1c2occc2cc2ccc(=O)oc12 | inactive | 
CCc1ccc2c(c1)C(=O)c1ccccc1C2=O | inactive | 
COc1cc(N)ccc1C | inactive | 
COc1cccc(N(C)C(=S)Oc2ccc3c(c2)CCCC3)n1 | inactive | 
CC(=O)CCC1=C(C)CCCC1(C)C | inactive | 
C(=C(c1ccccc1)c1ccccc1)c1ccccc1 | inactive | 
CC[N+](C)(CC)CCOC(=O)C1c2ccccc2Oc2ccccc21 | inactive | 
S=c1nccc[nH]1 | inactive | 
CC(C)OC(=O)CCC(=O)OC(C)C | inactive | 
O=C1c2ccccc2C(=O)c2cc(S(=O)(=O)O)ccc21 | inactive | 
c1ccc2sc(SSc3nc4ccccc4s3)nc2c1 |  | -1.21% [at 13.5 µM] (inactive)
O=C(O)CCCCCCCCCCCBr | inactive | 
CC(C)(C)c1ccc(-c2ccc(C(C)(C)C)cc2)cc1 | inactive | 
NC(CCC(=O)O)C(=O)O (stereo not given) | inactive | 
CCCCCC/C=C/C=O | inactive | 
CCCCCCCC/C=C\CCCCCCCC(=O)N(CCO)CCO | inactive | 
c1ccc(-c2ccccn2)nc1 | inactive | 
CCN(CC)c1ccc2c(-c3ccccc3C(=O)O)c3ccc(=[N+](CC)CC)cc-3oc2c1 | inactive | 
